Screening data (PubChem BioAssay)
Anthrax LF prot: inhibitors of Bacillus anthracis lethal factor protease; P15917; AID 588501; multiplex microsphere protease cleavage assay, LF; 360,000 tested, 0.12% active; inhibition, % at 10 µM; further: plate controls were buffer without enzyme for full effect and enzyme alone for no effect
BoNT A protease: inhibitors of Botulinum neurotoxin A light chain protease | multiplex microsphere protease substrate cleavage, flow cytometry | inhibition, % at 10 µM | 360,000 tested, 0.17% active; further: plate controls were buffer without enzyme for full effect and enzyme alone for no effect
SARS 3CLpro inh: SARS-CoV 3CLpro protease inhibition. 290,000 tested, 0.14% active. AID 1706. recombinant SARS-CoV 3CLpro, quenched FRET peptide cleavage. P0C6X7. inhibition, % at 6 µM; in the data active means inhibition above about 12%
DUSP3 inh: blocks human VHR1 dual specificity phosphatase; recombinant VHR phosphatase, pNPP absorbance; 290,000 tested, 0.52% active; P51452; inhibition, % at 13.3 µM; in the data active means inhibition above about 50%
Target sequence (P51452 whole entry, looked up): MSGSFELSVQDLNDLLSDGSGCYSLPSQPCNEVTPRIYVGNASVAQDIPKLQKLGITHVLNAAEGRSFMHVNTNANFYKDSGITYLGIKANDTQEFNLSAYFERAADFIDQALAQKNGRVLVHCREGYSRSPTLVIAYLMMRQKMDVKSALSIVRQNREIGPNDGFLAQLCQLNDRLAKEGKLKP
Bead autofluor: counter-screen for toxin protease inhibitors: compound fluorescence; compound autofluorescence counterscreen, microsphere flow cytometry; hits give high values; fluorescence intensity (no concentration beside the values); 360,000 tested, 3.1% active; in the data active means fluorescence intensity above about 16000; inconclusive means no clear call, values can overlap the other calls
BoNT F protease: blocks Botulinum neurotoxin F light chain protease | Multiplex microsphere protease cleavage assay, flow cytometry | 360,000 tested, 0.22% active | AID 588497 | inhibition, % at 10 µM; in the data active means inhibition above about 35%, passing the limit was not always enough; inconclusive means no clear call, values can overlap the other calls; further: plate controls were buffer without enzyme for full effect and enzyme alone for no effect
The depositor's hits bear a star; ? = inconclusive; . = not tested or not shown. Only some compounds are listed: those with a hit (about 3.9% of all), similar ones and a draw of the others. Unless noted, no stated cut-off is given here; in the data, active means inhibition above about 30%; inconclusive means no clear call, values can overlap the other calls; inactive means below that.

SMILES | Anthrax LF prot | BoNT A protease | SARS 3CLpro inh | DUSP3 inh | Bead autofluor | BoNT F protease
Cc1noc(NS(=O)(=O)c2ccc(NC(=O)CC(C)C)cc2)c1C | 0 | 0 | 5 | 11 | 5670 | 5
N#C/C(=C\c1cc(Cl)cc(Cl)c1O)C(=O)NC1CCCCC1 | 1 | ? | -1 | 0 | 16628* | 0
CC(C)c1ccc(NC2=CC(=O)CC(C)(C)C2)cc1 | -4 | -3 | 2 | 5 | 3039 | 30
COC(=O)CN(c1cc([N+](=O)[O-])ccc1OC)S(C)(=O)=O | -8 | 0 | 0 | 21 | 4478 | -1
CC1(C)NC(=O)N(CC(O)CN2C(=O)NC(C)(C)C2=O)C1=O | -2 | 0 | -1 | 28 | 23204* | 0
Cc1cc(C)cc(NC(=O)Nc2c(Br)cnn2C)c1 | -7 | -1 | -5 | 13 | 4067 | 6
CCN(CC)CCNC(=O)c1sc2nc(-c3ccccc3)cn2c1C | 0 | 0 | -5 | 49 | 5625 | -7
Cc1cc(Nc2ccc(C(=O)O)cc2)nc(N)n1 | . | . | -5 | 0 | . | .
CCn1c(=N)n(CC(O)c2ccco2)c2ccccc21 (stereo not drawn) | -2 | -11 | -2 | -20 | 28325* | -19
N#C/C(C(=O)N1CCOCC1)=c1\s/c(=C/c2ccncc2)c(=O)n1-c1ccccc1 | . | . | . | 5 | . | .
COc1ccc(N/C=C2\CCOC2=O)cc1 | -2 | 0 | -7 | 42 | 16257* | 0
COC(=O)C1=CN(CC2CCCO2)C=C(C(=O)OC)C1c1ccsc1 (stereo not drawn) | 0 | 1 | 0 | 0 | 22638* | 2
Cc1[nH]c2ccccc2c1/C=N/NC(=O)C1CC1(c1ccccc1)c1ccccc1 (stereo not drawn) | 11 | 19 | 4 | 4 | 14768 | -2
CC1=C(C(=O)Nc2ccccc2)C(c2cccnc2)n2nc(-c3cccnc3)nc2N1 (stereo not drawn) | -2 | -1 | -1 | 19 | 22749* | 2
CCOC(=O)Nc1ccc(Oc2ccccc2)cc1 | -2 | -3 | 5 | 0 | 24151* | -4
COc1ccc(-c2cc3nc4n(c(=O)c3s2)CCC4)cc1 | 0 | ? | -5 | 10 | 23433* | 1
O=C(NCCC1=CCCCC1)C(=O)NCc1ccccc1Cl | 1 | ? | -3 | 19 | 16906* | -5
Cc1ccnc(NS(=O)(=O)c2cc(C(F)(F)F)ccc2Cl)c1 | . | . | -1 | 2 | . | .
CCCCC(=O)NS(=O)(=O)c1ccc(N=NN2CCOCC2)cc1 | 1 | -1 | 3 | -7 | 9869 | -11
CC(=O)c1ccccc1Oc1ncnc(N)c1[N+](=O)[O-] | 4 | -1 | 0 | 17 | 2809 | 6
Cn1c(=O)[nH]c(=O)c2c1nc(Br)n2CCSc1nc2ccccc2o1 | 0 | ? | 2 | -1 | 22279* | 2
COc1ccc(F)cc1S(=O)(=O)N1CCN(c2ccccn2)CC1 | 8 | -1 | 3 | -9 | 3792 | ?
Cn1c(N)c(S(=O)(=O)N2CCN(c3ccccc3F)CC2)c(=O)n(C)c1=O | -1 | -1 | 2 | 10 | 4618 | 0
Cc1cccc(C)c1NC(=O)CN1C(=O)NC(C)(C2CC2)C1=O (stereo not drawn) | -5 | 0 | . | . | 3354 | 0
c1ccc(Cn2nnc3c(N4CCCC4)ncnc32)cc1 | 0 | -1 | 9 | 19 | 16477* | -4
SMILES | Anthrax LF prot | BoNT A protease | SARS 3CLpro inh | DUSP3 inh | Bead autofluor | BoNT F protease
CC(=O)c1cccc(NC(=O)Nc2cnn(Cc3ccc(Cl)cc3Cl)c2)c1 | -2 | -1 | 5 | 7 | 22775* | -4
O=C(O)CC1(CC(=O)Nc2ccc3ccccc3n2)CCCCC1 | -12 | -5 | -1 | 2 | 4561 | ?
COc1ccccc1NS(=O)(=O)c1ccc(C(=O)NCCCN2CCCC2=O)cc1 | 3 | -1 | . | . | 9000 | -2
CCc1nc2ccc(C(=O)NCCCn3ccnc3)cn2c1N(C)C(=O)COc1ccccc1 | -9 | 0 | . | . | 3938 | -1
Cc1onc(-c2ccccc2)c1C(=O)Nc1ccc(Cl)c(S(=O)(=O)N2CCOCC2)c1 | -2 | 1 | . | . | 3975 | 7
O=C(Nc1cccc(Cl)c1)c1csc(-c2ccccc2)n1 | 5 | -3 | 8 | 18 | 11878 | -12
COc1ccc(OCc2ccc(C(=O)NN)cc2)cc1 | -1 | 0 | 2 | -6 | 19696* | -3
CC(C)C(=O)N1CCC1(C)C(=O)Nc1ccc2[nH]ccc2c1 (stereo not drawn) | 2 | 0 | . | . | 3863 | -5
Cc1ccc(NC(=O)CC2NCCNC2=O)cc1 (stereo not drawn) | -2 | 0 | 5 | -1 | 3699 | 4
COc1cc(OC)nc(NC2OC(=O)c3ccccc32)n1 (stereo not drawn) | -5 | -2 | 6 | -13 | 16622* | -5
COc1ccccc1CNC(=O)COC(=O)c1cnccn1 | -5 | 0 | -5 | -6 | 3196 | 4
O=C(CNC(=O)c1ccc(Cl)cc1Cl)OCc1cn2cc(Br)ccc2n1 | -4 | 0 | . | . | 3780 | 6
COc1ccc(-c2noc(CCC(=O)N3CCN(c4ccccc4Br)CC3)n2)cc1 | -4 | 0 | . | . | 3024 | -8
CCOC(=O)C1=C(C)NC2=C(C(=O)CC(C)(C)C2)C1c1ccc(N(C)C)cc1 (stereo not drawn) | -2 | -3 | 4 | 10 | 24751* | -7
CCCCc1nnc(NC(=O)CSCc2cc(=O)n3cc(C)sc3n2)s1 | -1 | 2 | -2 | 56* | 4473 | -1
COc1cc2cc(C(c3nnnn3C3CCCC3)N(C)C3CCCCC3)c(=O)[nH]c2cc1OC (stereo not drawn) | 0 | -2 | -9 | 0 | 21407* | -1
Cc1ccc(P(=O)(CC(=O)O)c2ccc(C)cc2)cc1 | -3 | -3 | 1 | 18 | 24105* | -7
CCCNC(=S)Nc1ccc(Oc2ccccc2)cc1 | -2 | 0 | 6 | 14 | 20489* | -3
Cc1ccc2[nH]cc(C(=O)CN3CCN(C)CC3)c2c1 | -2 | ? | -4 | 17 | 23399* | -2
CCCS(=O)(=O)NC(=O)C1(C)CCN(C(=O)c2cccc(C)c2C)C1 (stereo not drawn) | -5 | 0 | . | . | 3805 | -1
COc1ccc(C=C2C=C(C(C)(C)C)C(=O)C(C(C)(C)C)=C2)cc1OC | 24 | 86* | 4 | 16 | 4135 | 25
O=C(O)c1ccccc1NC(=O)C1CCN(S(=O)(=O)c2cccc3nsnc23)CC1 | -2 | 1 | 8 | 4 | 4361 | -1
COc1ccc(-c2nnc(SCC(=O)OC3CCCCC3)o2)cc1OC | -1 | 3 | 3 | 27 | 19136* | 5
Cc1oc2c(c1C(=O)c1ccc(Cl)cc1)C(=O)C(=O)c1ccccc1-2 | 21 | 30* | 2 | 13 | 1961 | 13
CC(C)C(NC(=O)OCc1ccccc1)C(=O)NC1CCCCC1 (stereo not drawn) | -1 | 1 | 1 | 2 | 1935 | -3
COC(=O)Cc1c(C)nc2nc(NCc3cccc([N+](=O)[O-])c3)[nH]n2c1=O | -2 | 2 | 1 | 19 | 19811* | 2
